A structure can be active in one record and inactive in another. The source made the active and inactive calls. How the source made its calls: active means hit-call score of the fitted dose curve at least 0.9, where 1 is the maximum; inactive means score below 0.9.
assay: ATG_M_19_CIS: Attagene CIS-FACTORIAL HepG2 Assay for M19 Transcription Factor (Internal Marker) (AID 2282939); details: HepG2 Attagene CIS-FACTORIAL M19 internal marker reporter; actives raise or lower the signal
Experimental: ATG_CIS is a cell-based, multiplexed-readout assay that uses HepG2, a human liver cell line, with measurements taken at 24 hours after chemical dosing in a 24-well plate.ATG_M_19_CIS is one of 52 assay component(s) measured or calculated from the ATG_CIS assay. It is designed to make measurements of mRNA induction, a form of inducible reporter, as detected with fluorescence intensity signals by Reverse transcription polymerase chain reaction (RT-PCR) and Capillary electrophoresis technology.Data from the assay component ATG_M_19_CIS was analyzed into 1 assay endpoint. This assay endpoint, ATG_M_19_CIS, was analyzed with bidirectional fitting relative to DMSO as the negative control and baseline of activity. Using a type of inducible reporter, measures of mRNA for gain or loss-of-signal activity can be used to understand the background control at the transcription factor-level as they relate to the gene . Furthermore, this assay endpoint can be referred to as a secondary readout, because this assay has produced multiple assay endpoints where this one serves a background control function. To generalize the intended target to other relatable targets, this assay endpoint is annotated to the background measurement intended target family, where the subfamily is internal marker.
Human liver HepG2 cells are transiently transfected with multiple reporter transcription units (MRTUs) in 6-well plates using FuGene 6 reagent (Roche; 3 ml FuGene/1 mg DNA). The MRTU constructs are regulated by a cis-regulating element (promoter). […] A major difference between the CIS and TRANS system is that in CIS activities of endogenous TFs are measured, whereas the TRANS assay evaluates changes in activities of exogenous, chimeric NR-Gal4 proteins. […] At the end of 24 hour incubation, total RNA was isolated using TriZol reagent (Invitrogen). The isolated RNA is then reverse-transcribed using oligo(dT) primer and Mo-MLV reverse transcriptase (Invitrogen) with DNAse I (Ambion) treatment for 30 min. The one-tenth of the produced cDNA was amplified by PCR using Taq DNA polymerase (Invitrogen) and two reporter sequence-specific primers. The PCR products were fluorescently labeled by primer extension with 6-arboxyfluorescein (6-FAM) 5'-labeled reporter sequence-specific primer (2 min at 95 C, 20 s at 68 C and 10 min at 72 C) and these products were digested with 5U of HpaI (New England Biolabs) for 2h at 37 C. The fragments were purified using Qiaquick PCR columns (Qiagen), analyzed on an ABI 3130xL genetic analyzer (Applied Biosystems) with peak positions identified by using a set of X-rhodamine (ROX)-labeled MapMarker1000 molecular weight standards (BioVentures). The raw capillary electrophoresis data was processed using Attagraph software (Attagene).

Row | SMILES | outcome | AC50
1 | O=C(O)c1[nH]n(-c2ccc(S(=O)(=O)O)cc2)c(=O)c1N=Nc1ccc(S(=O)(=O)O)cc1 | inactive | 
2 | CC(C)c1cccc(C(C)C)c1NC(=O)NS(=O)(=O)c1cc(C(C)(C)O)co1 | inactive | 
3 | COc1ccc(OC(F)(F)F)cc1CN[C@H]1CCCN[C@H]1c1ccccc1 | inactive | 
4 | COC(=O)CCC(=O)OC | inactive | 
5 | CC(=O)O[C@]1(C(C)=O)CC[C@H]2[C@@H]3C=C(Cl)C4=CC(=O)[C@@H]5C[C@@H]5[C@]4(C)[C@H]3CC[C@@]21C | inactive | 180 µM (active)
6 | O=C1c2c(O)cccc2Cc2cccc(O)c21 | inactive | 
7 | C=CCCCCCCCCCCCC | inactive | 
8 | CCc1cc(C2=C(C(=O)O)N(c3ccccc3C(F)(F)F)S(=O)(=O)c3ccccc32)cc2c1OCO2 | inactive | 
9 | NC=O | inactive | 
10 | NC(=Nc1ccccc1)Nc1ccccc1 | inactive | 
11 | O=NO | inactive | 
12 | O=C1OC(c2ccc(O)cc2)(c2ccc(O)cc2)c2ccccc21 | inactive | 
13 | CCCCCCC(CCCCCCCCCCC(=O)OCC(COC(C)=O)OC(C)=O)OC(C)=O (stereo not given) | inactive | 
14 | CCCCC(CC)COC(=O)CCCCCCCC(=O)OCC(CC)CCCC (stereo not given) | inactive | 
15 | C/C=C/c1ccc(OC)cc1 | inactive | 
16 | CC(=O)OC1CC(C)OC(C)O1 (stereo not given) | inactive | 
17 | CCCCCCC(C=O)=Cc1ccccc1 | inactive | 
18 | O=C1CCCCC1 | inactive | 
19 | CCCC[C@H]1CN(CC2CCOCC2)C(=O)OC12CCN(C1(C)CCN(C(=O)c3c(C)ncnc3C)CC1)CC2 | inactive | 
20 | CC(C)OC(=O)C(C)(C)Oc1ccc(C(=O)c2ccc(Cl)cc2)cc1 | inactive | 

Row | SMILES | outcome | AC50
21 | CSc1ccc(Oc2ccc(S(N)(=O)=O)cc2CN(C)C)cc1C | inactive | 
22 | c1ccc2occc2c1 | inactive | 
23 | CCCCC(CC)CO (stereo not given) | inactive | 
24 | O=C(Oc1ccccc1)c1cccc(C(=O)Oc2ccccc2)c1 | inactive | 
25 | CS(=O)(=O)c1ccc([C@@H](C[C@H]2CCC(=O)C2)C(=O)Nc2cnccn2)cc1Cl | inactive | 
26 | Cc1c(C)c2c(c(C)c1O)CCC(C)(COc1ccc(CC3SC(=O)NC3=O)cc1)O2 (stereo not given) | inactive | 
27 | C=CCc1ccc(OC)c(OC)c1 | inactive | 
28 | CN(C)CCCN1c2ccccc2Sc2ccc(Cl)cc21 | inactive | 
29 | NCCOCCOCCN | inactive | 
30 | O=Cc1ccccc1C=O | inactive | 
31 | CCCCOC(=O)CCCCC(=O)OCCCC | inactive | 
32 | CCCCCCCCCCCCCCOS(=O)(=O)O | inactive | 
33 | N[C@@H](Cc1c[nH]c2ccccc12)C(=O)O | inactive | 
34 | CC(C)COC(=O)CCCCC(=O)OCC(C)C | inactive | 
35 | CC(=O)CC(c1ccccc1)c1c(O)c2ccccc2oc1=O (stereo not given) | inactive | 
36 | CCCCCCCC(=O)OC | inactive | 
37 | CC(=O)[C@@]1(O)CC[C@H]2[C@@H]3CCC4=CC(=O)CC[C@]4(C)[C@H]3CC[C@@]21C | inactive | 
38 | Cn1cnc2c1c(=O)[nH]c(=O)n2C | inactive | 
39 | O=C1NC(=O)C(c2ccccc2)(c2ccccc2)N1 | inactive | 

Reference: PubChem BioAssay (EPA / NIEHS)
